Records with an inconclusive call do not appear. A number with no mark means an inactive call. Calls of active or inactive are those of the source. Calls follow the shape of the dose curve; as a rule, active = well fitted inhibition curve with a large enough effect; inconclusive = small, poorly fitted or top-dose-only effect; inactive = flat fitted curve, though single readings scatter.
These compounds were tested against Glutathione peroxidase 1 (Homo sapiens) (UniProt P07203) (assay: Primary qHTS Assay for Inhibitors of Recombinant Selenoprotein Glutathione Peroxidase 1 (GPX1) (AID 1845191; also: nearly all actives have a fitted effect of over 65% in size)). Conditions: recombinant GPX1, GR-coupled NADPH fluorescence, 15 min; series mostly up to 48.8 µM; activity, negative = inhibition: at the top concentration.
Procedure, shortened: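 GPX1 10 nM, GR 100 nM, GSH 1 mM, NADPH 0.5 mM, CHP 0.5 mM (final). 30-min cpd preincubation, RT. Ex340/Em450 read t=0, t=15 min.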
% is scaled to controls: 0 for no effect and ±100 for the full control effect.

Chain of Glutathione peroxidase 1 (Homo sapiens) (P07203 whole entry, looked up): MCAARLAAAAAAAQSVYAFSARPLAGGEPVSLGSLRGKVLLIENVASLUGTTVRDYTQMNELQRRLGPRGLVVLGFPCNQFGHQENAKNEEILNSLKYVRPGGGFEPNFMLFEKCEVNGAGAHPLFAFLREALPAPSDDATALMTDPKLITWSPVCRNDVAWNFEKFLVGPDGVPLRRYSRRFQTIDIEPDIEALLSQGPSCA

Row | SMILES | outcome | Potency | activity, negative = inhibition
1 | COc1cc(NC(=O)c2ccccn2)ccc1Cl | inactive | – | –
2 | Nc1nonc1C(=Nc1ccc(F)c(Cl)c1)NO | inactive | – | –
3 | CC(C)Nc1cc(-c2c[nH]c(C(=O)N[C@H](CO)c3cccc(Cl)c3)c2)c(Cl)cn1 | – | inactive | –
4 | CN1C(=O)c2ccccc2-n2c(nc3ccccc3c2=O)/C1=C/c1ccccc1 | inactive [at 27.7 µM] | – | –
5 | CC(=O)N[C@H]1CCN(c2ccc(C3=NOC(CN[S+](=O)([O-])C(C)C)C3)cc2F)C1 (stereo partly drawn) | – | – | -14.7%
6 | C/C(=C\CCC(C)(O)c1ccc(C)cc1)C(=O)O (stereo not drawn) | – | – | 1.16%
7 | O=C1N(CC2CCCCN2)CCN1c1ccccc1 (stereo not drawn) | inactive | – | –
8 | CC(=O)O[C@@H]1[C@H](O[C@@H]2O[C@H](CO)[C@@H](O)[C@H](O)[C@H]2O)[C@@H](O[C@@H]2O[C@@H](C)[C@H](O)[C@@H](O[C@@H]3O[C@H](CO)[C@@H](O)[C@H](O)[C@H]3O)[C@H]2O)[C@H](OC(=O)C23CCC4(C)C(=CCC5C6(C)CC(O)C(O[C@@H]7O[C@H](C(=O)O)[C@@H](O)[C@H](O)[C@H]7O)C(C)(C(=O)O)C6CCC54C)C2CC(C)(C)CC3O)O[C@@H]1C (stereo partly drawn) | inactive [at 9.52 µM] | – | –
9 | C/C(=C/CO)CC[C@@H]1[C@@]2(C)CCC[C@](C)(C(=O)O)C2CC[C@@]1(C)O (stereo partly drawn) | – | – | -8.44% [at 27.7 µM]
10 | CC1(C)O[C@]23C[C@H]1C[C@H](OC(=O)c1ccoc1)[C@]2(C)[C@@H](OC(=O)c1ccoc1)CCC3(C)O (stereo partly drawn) | – | – | 4.62% [at 27.7 µM]
11 | C[C@@H]1C(=O)O[C@H]2[C@H]1CC[C@@]1(C)C(=O)C=C[C@](C)(O)[C@H]21 | inactive | – | –
12 | C=CC(C)(O)CO[C@@H]1O[C@H](CO)[C@@H](O)[C@H](O)[C@H]1O (stereo partly drawn) | – | – | -7%
13 | C=C1CCC2C(OC(=O)C2(O)COC(C)=O)C2C(=C)C(O)CC12 (stereo not drawn) | inactive [at 27.7 µM] | – | –
14 | CC1(C)CC2C3=CCC4C5(C)CCC(OC6OC(CO)C(O)C(OC7OC(CO)C(O)C(OC8OC(CO)C(O)C(OC9OC(COC%10OC(CO)C(O)C(O)C%10O)C(O)C(O)C9O)C8O)C7O)C6O)C(C)(C)C5CCC4(C)C3(C)CCC2(C(=O)O)CC1O (stereo not drawn) | – | – | -11.7% [at 9.52 µM]
15 | O=C1[C@H](O[C@@H]2O[C@H](CO)[C@@H](O)[C@H](O)[C@H]2O)Oc2ccccc2N1O | – | – | -11.4% [at 27.7 µM]
16 | CC(=O)OCCC(C)CCC1C(C)(O)CCC2C(C)(C)CCCC21C (stereo not drawn) | inactive [at 27.7 µM] | – | –
17 | CCOc1ccc2c(c1)C(C)=CC(C)(C)N2 | – | – | -5.83% [at 98.3 µM]

Row | SMILES | outcome | Potency | activity, negative = inhibition
18 | C=C1CCC2C(C)(C)C(O)CCC2(C)C1CCC(C)CCOC(=O)CCC(=O)O (stereo not drawn) | – | – | -15.6% [at 27.7 µM]
19 | C=CCc1ccc(O[C@@H]2O[C@H](CO)[C@@H](O)[C@H](O)[C@H]2O)c(OC)c1 | – | – | 4.04% [at 27.7 µM]
20 | OC[C@H]1O[C@@H](OC(CCCCc2ccc(O)cc2)CCc2ccc(O)cc2)[C@H](O[C@@H]2OC[C@](O)(CO)[C@H]2O)[C@@H](O)[C@@H]1O (stereo partly drawn) | inactive [at 15.3 µM] | – | –
21 | CC[C@@H](C(=O)[C@@H](C)[C@@H](O)[C@H](C)CCc1ccc(C)c(O)c1C(=O)O)[C@H]1O[C@](CC)([C@H]2CC[C@](O)(CC)[C@H](C)O2)C[C@@H]1C | – | – | -31.6%
22 | COc1cc(/C=C/C(=O)OC2CC(C)=C(C(=O)O)/C2=C/CO[C@@H]2O[C@H](CO)[C@@H](O)[C@H](O)[C@H]2O)ccc1O (stereo partly drawn) | inactive [at 27.7 µM] | – | –
23 | NC(Cc1c[nH]c2ccccc12)C(=O)NC(CCC(=O)O)C(=O)O (stereo not drawn) | – | – | -8.41%
24 | C=C(C)[C@@H]1CC[C@](C)(O)[C@@H](OC(=O)c2ccccc2)C1 | inactive | – | –
25 | COc1cc(C2c3cc(O)c(OC)cc3CC(CO)C2CO)ccc1O (stereo not drawn) | inactive [at 27.7 µM] | – | –
26 | CCCOc1ccn2c(C(C)=O)cc(-c3ccccc3S(C)(=O)=O)c2c1 | – | inactive | –
27 | CNc1nc(Nc2cnn([C@H]3CCN(C4COC4)C[C@@H]3F)c2Cl)ncc1C(F)(F)F | inactive | – | –
28 | CNC(=O)Nc1ccc(OC)c(NC(=O)NC(=O)c2cc(F)c(F)cc2Cl)c1 | – | – | 2.48%
29 | CO[C@@]12CC3[C@@H]([C@@H](O)[C@@H](OC(C)=O)C4[C@](C)(COC(C)=O)CCC[C@]34C)[C@@H](C)C1=CC(=O)O2 (stereo partly drawn) | inactive [at 27.7 µM] | – | –
30 | CC1C(=O)CC2C3C(O)CC(C(=O)O)C12CC3(C)C (stereo not drawn) | inactive | – | –
31 | COC(=O)C[C@@H]1C(C(=O)O)=CO[C@@H](O[C@@H]2O[C@H](CO)[C@@H](O)[C@H](O)[C@H]2O)/C1=C\COC(=O)/C=C\c1ccccc1 | inactive [at 27.7 µM] | – | –
32 | CC1(C(=O)O)CCCC2(C)C1CCC13CC(CCC21)C1(CO)OC31 (stereo not drawn) | inactive [at 27.7 µM] | – | –
33 | COc1ccc2c(c1)O[C@H](O[C@@H]1O[C@H](CO)[C@@H](O)[C@H](O)[C@H]1O)C(=O)N2 | inactive [at 27.7 µM] | – | –

— PubChem BioAssay (NCATS)
